SW480 rereplic – DNA re-replication induction in SW480 cells; SW480 DNA re-replication, Hoechst DNA content imaging, 48 h; Potency, µM (doses to about 46.1 µM), inactives show at the highest dose re-replication activation, most hits filed as activators; 340,000 compounds, 1.8% hits; AID 624297; also: % of control where 0% means no effect; nearly all actives have a fitted effect of over 55% in size
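DNA re-replication was detected as more nuclei of elevated Hoechst intensity after 48 hr exposure to compound (23 nL pinned per well of 250 cells).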
MCF10A rereplic – induces DNA re-replication in MCF 10a normal breast cells | 350,000 compounds, 2.9% hits | Potency, µM (highest dose often 46.1 µM), for the others: at the top dose activity, positive = re-replication, actives largely listed as activators | AID 624296 | MCF 10A DNA re-replication, Hoechst nuclear intensity, 48 h; also: % of control where 0% means no effect; nearly all actives have a fitted effect of over 50% in size
KB-3-1 tox – KB-3-1 parental cell cytotoxicity | KB-3-1 viability, CellTiter-Glo ATP luminescence, 72 h | Potency, µM (doses to about 46.1 µM), actives largely listed as cytotoxic | 400,000 compounds, 1.4% hits | AID 1347075; also: % is scaled to controls: 0 for no effect and ±100 for the full control effect; nearly all actives have a fitted effect of over 60% in size
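Cells are dispensed, compounds pinned in, plates held at 37 °C for 72 h, then CellTiter-Glo is added and luminescence read after 10 minutes. Cell line: parental KB-3-1 in phenol-red-free DMEM, 10% FBS.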
ELG1 DNA repair – blocks ELG1-dependent DNA repair in HEK293T cells. HEK293T ELG1-luciferase reporter, luminescence, 16 h; DNA damage induced by 5-fluorouridine. Potency, µM (doses to about 46.1 µM), for inactives: at the highest dose activity change, negative = inhibition, usual class: inhibitors. 330,000 compounds, 2.3% hits; also: % is scaled to controls: 0 for no effect and ±100 for the full control effect; nearly all actives have a fitted effect of over 55% in size
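Quantitative HTS, concentration-response format. 2,000 cells/well co-treated with 5-fluorouridine and compound, 16 hr in 5% CO2 at 37 °C; ONE-Glo luminescence read after 30 min.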
KB-V1 MDR tox – KB-V1 MDR subline cytotoxicity; KB-V1 MDR cells viability, CellTiter-Glo, 72 h; Potency, µM (highest dose often 46.1 µM), actives largely listed as cytotoxic; 400,000 compounds, 3.4% hits; AID 1347076; also: % is scaled to controls: 0 for no effect and ±100 for the full control effect; nearly all actives have a fitted effect of over 60% in size
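Luminescent ATP read-out (CellTiter-Glo, 10 min) measures survival of drug-selected KB-V1 MDR cells after 72 h, 37 degrees C compound exposure. Medium: phenol-red-free DMEM, 10% FBS. Values from fitted concentration-response curves.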
Starred values were filed as active, the others as inactive; i = inactive; ? = inconclusive; · = no result shown; [ ] = remark or other dose. Shown are actives, neighbours in structure and some others; about 8.1% of the full set was active somewhere. Calls follow the shape of the dose curve; as a rule, active = well fitted curve in the direction sought with a large enough effect; inconclusive = small, poorly fitted or top-dose-only effect, or another doubt; inactive = no such curve, though single readings can be large; an effect the other way counts as inactive or inconclusive. Potency is read from the fitted curve at half-maximal effect.

SMILES | SW480 rereplic | MCF10A rereplic | KB-3-1 tox | ELG1 DNA repair | KB-V1 MDR tox
COc1ccc(-c2ccc3ncnc(NCCc4cnc[nH]4)c3c2)cc1OC | · | · | ? | · | i
Cc1ccccc1-n1nnnc1SC(C)C(=O)NC1CCCc2ccccc21 (stereo not given) | ? | -3% | i | ? | 3.7µM*
COc1ccc(-c2cc(C(=O)NCc3cccs3)no2)cc1 | -18% | ? | i | ? | i
Cc1sc(NC(=O)c2ccco2)c(C(c2cccnc2)N2CCN(CCO)CC2)c1C (stereo not given) | -22% | 26% | i | -2% | i
COc1cc(CN2C(=O)C(Cc3ccccc3)ON=C2c2ncccc2C)cc(OC)c1 (stereo not given) | · | · | i | · | ?
COc1ccc(NS(=O)(=O)c2ccc3c(c2)CCCN3C(=O)C2CCC2)cc1OC | · | · | 2.6µM* | · | ?
C=CCOC(=O)C1=C[C@@H](c2coc3ccccc3c2=O)C[C@@H](OCc2ccc(CO)cc2)O1 | 6%[9.22 µM] | ? | i | -26% | i
CC1(C)C[C@@H](O)[C@]2(C)CC[C@]3(C)C(=CCC4[C@@]5(C)CC[C@H](O)[C@](C)(CO)C5CC[C@]43C)[C@@H]2C1 (stereo not given in full) | 3% | ? | i | 7% | i
Cc1ccc(/C=C/c2ccc(=O)n(Cc3ccc(F)cc3)n2)cc1 | -7% | 8% | i | 1% | i
O=C1S/C(=C\c2ccc(O)c([N+](=O)[O-])c2)C(=O)N1Cc1cccc([N+](=O)[O-])c1 | -4% | ? | i | ? | ?
CN(C)/C=C(/C(=O)c1ccccc1)n1cncn1 | -4% | -3% | i | 2% | i
CN(C(=O)c1cccnc1)c1nc(-c2ccccc2)cs1 | -2% | 1% | i | ? | 21µM*
CN(C)C(CNC(=O)CNC(=O)Cc1cccc2ccccc12)c1ccccc1 (stereo not given) | ? | -9% | i | 27% | i
CCOc1ccc(S(=O)(=O)c2ccc(C)cc2)c2c1no[n+]2[O-] | · | · | i | · | ?
Cc1cc(N2CCOCC2)ccc1/C=C\[N+](=O)[O-] | 5.8µM* | 18µM* | i | ? | ?
C[C@@]12C(=O)Nc3ccc(F)cc3C(=O)N1[C@H]1c3cc(Br)ccc3OC[C@@H]1[C@@H]2c1ccccc1 | ? | ? | ? | -7% | ?
CCOC(=O)N1CCN(S(=O)(=O)c2ccc3c(c2)oc(=O)n3C)CC1 | -2% | 2% | i | 10% | 23µM*
O=C(Cn1cnc2c(NCc3ccccc3)ncnc21)NCc1nc2ccccc2[nH]1 | -6% | ? | i | 4% | i
CCOC(=O)N1CCC(NC(=O)c2c(C)nn(-c3ccc(C)cc3)c2-n2cccc2)CC1 | · | · | ? | · | 7.3µM*
CCOC(=O)c1cc(-c2ccc(OC)cc2)nc2c1c(C)nn2CCC#N | 6% | ? | i | 3.7µM* | ?
CC(=O)Nc1cccc(NS(=O)(=O)c2ccc3c(c2)CCC(=O)N3)c1 | · | · | i | · | i
CCOc1ccc(/C=C/C(=O)c2c(O)c3ccccc3oc2=O)cc1 | ? | ? | i | 15% | 12µM*
COc1ccc(N(Cc2cc(=O)[nH]c3ccccc23)C(=O)CCl)cc1 | 3.3µM* | ? | ? | ? | ?
CCC(=O)c1ccc(OCC(=O)OCC(=O)c2cc(C)n(C)c2C)cc1 | -2% | -3% | i | 9% | ?
CC(=O)N1CCc2cc(Br)cc(S(=O)(=O)CCC(=O)N3CCN(c4ccc(F)cc4)CC3)c21 | · | · | i | · | i
SMILES | SW480 rereplic | MCF10A rereplic | KB-3-1 tox | ELG1 DNA repair | KB-V1 MDR tox
O=C(Nc1ccc(N2CCCCC2)c(Cl)c1)c1ccc(N2CCOCC2)c([N+](=O)[O-])c1 | 0% | 14% | i | -29% | ?
COC(=O)c1c(NC(=O)c2ccccc2OC)sc(C(=O)N2CCOCC2)c1C | 11% | ? | ? | -23% | i
Cc1cccc(NC(=O)CSc2nnc(-c3ccccc3C)o2)c1 | -11% | 1% | i | ? | ?
COc1cccc(Nc2nc(N)c([N+](=O)[O-])c(N3CCOCC3)n2)c1 | -18% | -1% | i | 23µM* | i
CCOC(=O)C1=CCN(S(=O)(=O)c2cccc(Cl)c2)C1c1ccccc1 (stereo not given) | · | · | i | · | 18µM*
NC(=O)c1ccccc1OCc1nnc(-c2ccccc2Br)o1 | 1% | 4% | i | 0% | 18µM*
Cc1cc(C)c(/C=C(\C#N)S(=O)(=O)c2ccccc2)[nH]1 | 0% | 18µM* | i | -23% | ?
CCOC(=O)N1CCC(NC(=O)c2cnn(-c3cccc(F)c3)c2-n2cccc2)CC1 | · | · | i | · | i
Cc1ccc(-c2nnc(SCC(=O)N/N=C/c3ccccc3C(=O)O)n2-c2ccc(C)cc2)cc1 | 14% | 13% | i | ? | i
CCN(CC)c1ccc(NS(=O)(=O)c2ccc(-c3cnc(C4CC4)o3)cc2)c(C)c1 | · | · | i | · | i
CCOc1ccc2oc(C(=O)N3CCN(Cc4ccccc4)CC3)c(C)c2c1 | 5% | 21µM* | i | -29% | i
O=C(Cn1ncc2c1-c1ccccc1OC2)N1CCN(Cc2ccc3c(c2)OCO3)CC1 | -2% | -5% | i | 23µM* | i
CC(=O)Nc1ccc2ccccc2c1 | -13% | 18% | i | ? | i
Cc1ccc(-c2cc(-c3ccccc3Cl)[nH]n2)c(O)c1 | 16% | 6% | i | ? | i
COC(=O)C[C@H]1C[C@H]2c3cc(NC(=O)CC4CC4)ccc3O[C@H]2[C@H](CO)O1 | · | · | i | · | ?
COc1cccc(C2=NCCc3cc4c(cc32)OCO4)c1OC | -693% | 1% | i | -8% | i
CCCCCC(=O)Nc1nc(C)c(-c2csc(Nc3cc(Cl)ccc3OC)n2)s1 | ? | -12% | i | -6% | i
COc1cc(/C=C/C(=O)OCC(=O)c2ccc(OC(F)F)cc2)ccc1O | 6% | ? | i | 18µM* | i
Cc1ccc(N2CCN(C3=NC(=O)C(Cc4ccccc4)S3)CC2)cc1 (stereo not given) | 1% | -3% | i | -18% | ?
CC(=O)Nc1ccc(-c2ccnc3c2CC(C(=O)NCC2CCOCC2)O3)cc1 (stereo not given) | · | · | 5.8µM* | · | i
COC1(OC)C=CC(=O)C=C1NC(=O)c1ccccc1OC(C)=O | ? | 4.1µM* | ? | · | ?
Cn1nnnc1SCCCNCc1cc(Br)ccc1OCc1ccccc1 | · | · | i | · | i
O=C(c1nc(-c2ccccc2)n(-c2ccccc2)n1)N1CCN(S(=O)(=O)c2ccccc2)CC1 | -4% | 21% | i | 18µM* | ?
